Source: PubChem BioAssay (Tox21)
Inconclusive results are not listed. A call without a number means that no potency is given here. A number with no mark means an inactive call. Calls of active or inactive are those of the source. Calls follow the shape of the dose curve; as a rule, active = well fitted cell-killing curve with a large enough effect in the repeat runs; inconclusive = weak or mixed curves, or effect the other way; inactive = flat fitted curve, though single readings scatter.

experiment: qHTS assay to identify small molecule antagonists of the androgen receptor (AR) signaling pathway using the MDA cell line in the presence of 0.5 nM R1881 - cell viability counter screen (AID 1259242); details: MDA-kb2 viability, CellTiter-Fluor protease fluorescence, 16 h; series mostly up to 92.4 µM; also: nearly all actives have a fitted effect of over 45% in size
From the text: U.S. Tox21 Program National Center for Advancing Translational Sciences [NCATS] NIH Chemical Genomics Center [NCGC] U.S. Environmental Protection Agency [EPA] National Institutes of Environmental Health Sciences [NIEHS] National Toxicology Program [NTP] U.S. Food and Drug Administration [FDA] Tox21 Assay Overview: Androgen receptor (AR) is an important member of the nuclear receptor family. Its signaling plays a critical role in AR-dependent prostate cancer and other androgen related diseases. Considerable attention has been given in the past decades to develop methods to study and screen for the environmental chemicals that have the potential to interfere with metabolic homeostasis, reproduction, developmental and behavioral functions. Therefore AR binding assay for screening androgen antagonists can be used to identify potential endocrine disruptors. MDA-kb2 cells (from ATCC, deposited by Wilson et al.) were used to screen for AR inhibitors against Tox21 compound libraries. These cells are human breast carcinoma cells that were stably transfected with a luciferase reporter gene under control of the MMTV promoter that contains response elements for both androgen receptor (AR) and glucocorticoid receptor (GR). The current screening for identification of AR inhibitors against Tox21 libraries used lower concentration of (0.5 nM) R1881 as a stimulator. The cytotoxicity of the Tox21 compound libraries against MDA-kb2 cell line was tested by measuring live-cell protease activity using CellTiter-Fluor assay in the same wells.
Tox21 Assay Protocol Summary: MDA-kb2 cells (cells cultured without CO2) were dispensed at 3,000 cells/well in 4 uL of culture medium into white wall/solid-bottom 1536-well plates (Corning Life Sciences, Corning, NY) using a Multidrop Combi (ThermoFisher Scientific, Waltham, MA) dispenser. After the assay plates were incubated at a 37C and 0% CO2 for 5 hr, 23 nL of compounds dissolved in DMSO, positive controls or DMSO only was transferred to the assay plate by a Pintool station (Kalypsys, San Diego, CA). The transfer of compounds was followed by the addition of 1 uL of 0.5 nM (final concentration) agonist (R1881)/culture medium using a Flying Reagent Dispenser (FRD, Aurora Discovery, San Diego, CA). The plates were incubated at 37C and 0% CO2 for 16 hr. For cytotoxicity assay, 1 uL of CellTiter-Fluor reagent (Promega Corporation, Madison, WI) was added to each well using the FRD and after 30 min incubation at 37C and 0% CO2, The fluorescence intensity was measured using ViewLux plate reader (PerkinElmer, Shelton, CT).

| SMILES | Potency | viability change, negative = cytotoxic |
| --- | --- | --- |
| CC(=O)c1ccc2c(c1)CCCC2 | inactive |  |
| CCC(C)N (stereo not given) | inactive |  |
| NS(=O)(=O)c1ccccc1OC(F)(F)F | inactive |  |
| CCC(C)(CCC(C)C)C(=O)[O-].CCC(C)(CCC(C)C)C(=O)[O-].[Zn+2] (stereo not given) | inactive |  |
| OCCCCCCCl | inactive |  |
| C=CC(C)(O)CC/C=C(\C)CC (stereo not given) | inactive |  |
| CO[Si](CCCCl)(OC)OC | inactive |  |
| CNCc1ccccc1 | inactive |  |
| c1ccc(CNc2ncnc3nc[nH]c23)cc1 | inactive |  |
| COc1ccc(OC)c(NC(=O)CC(C)=O)c1 | inactive |  |
| CC(C)(C)c1ccc(C=O)cc1 | inactive |  |
| O=P(O)(O)OCC(O)CO (stereo not given) | inactive |  |
| O=C1NC2NC(=O)NC2N1 (stereo not given) | inactive |  |
| CCCCCC1CCCC(=O)O1 (stereo not given) | inactive |  |
| NC(Cc1c[nH]c2ccccc12)C(=O)O (stereo not given) | inactive |  |
| O=C1OC(=O)c2ccccc21 | inactive |  |
| O=C(O)c1ccccc1C(=O)Nc1ccc(S(=O)(=O)Nc2nccs2)cc1 | inactive |  |
| CC(C)CCO | inactive |  |
| CCOC(=O)CCc1ccccc1 | inactive |  |
| CCC(=O)OCCC(C)CCC=C(C)C (stereo not given) | inactive |  |

| SMILES | Potency | viability change, negative = cytotoxic |
| --- | --- | --- |
| SCCSCCS | inactive |  |
| CC1(N)CCC(C(C)(C)N)CC1 (stereo not given) | inactive |  |
| COC(OC)C(C)c1ccccc1 (stereo not given) | inactive |  |
| Cc1ccccc1OCC1CO1 (stereo not given) | inactive |  |
| NS(=O)(=O)c1cc2c(cc1Cl)NC(CC1CCCC1)NS2(=O)=O (stereo not given) | inactive |  |
| FC(F)(F)c1ccc(Cl)cc1Cl | inactive |  |
| O=S(=O)(O)CCO | inactive |  |
| Cc1ncc([N+](=O)[O-])n1CC(O)CCl (stereo not given) | inactive |  |
| CCCCC(CC)COC(=O)c1ccccc1 (stereo not given) | inactive |  |
| CCNC(=O)NCCCOc1cccc(CN2CCCCC2)c1 | inactive |  |
| C1=C\CC/C=C\CC/1 | inactive |  |
| Cc1cc(C)cc([N+](=O)[O-])c1 | inactive |  |
| O=C(Nc1cccc(C2=NCCN2)c1)Nc1cccc(C2=NCCN2)c1 |  | -0.888% [at 19 µM] |
| C=CCOc1cc(Cl)ccc1C(=O)NCCN(CC)CC | inactive |  |
| CCC1COC(=O)O1 (stereo not given) | inactive |  |
| CC(=O)OC[C@H]1O[C@@H](OC(C)=O)[C@H](OC(C)=O)[C@@H]1OC(C)=O | inactive |  |
| F[Si-2](F)(F)(F)(F)F | inactive |  |
| CN=C(NC#N)NCCSCc1csc(N=C(N)N)n1 | inactive |  |
| CNC(=O)NC | inactive |  |
| Cc1ccccc1C(=O)N1CC/C(=N\OS(=O)(=O)O)c2ccc(Cl)cc21 | inactive |  |
